Experimental data as given in PubChem BioAssay (NCATS).
Several values for one entry are separate records, joined by “and”; a condition that tells them apart may be missing. Equal values may be shown once. Results filed as inconclusive are left out. Activity calls are given as the source filed them. Unless noted, the call rests on the fitted dose curve; in most records, active means well fitted curve in the direction sought with a large enough effect; inconclusive means small, poorly fitted or top-dose-only effect, or another doubt; inactive means no such curve, though single readings can be large; an effect the other way counts as inactive or inconclusive.

Columns and labels:
[1] = S16 Schwann cell PMP22 intronic element firefly luciferase assay (AID 624032); further: nearly all actives have a fitted effect of over 30% in size; further: potency means the concentration at half of the fitted maximal effect
Summary of the method: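 Luciferase reporter of PMP22 intronic-element expression in stably transfected S16 rat Schwann cells, read by ONE-Glo luminescence after 24 h compound exposure at 37 C. Activity scaled between DMSO (0%) and positive-control PTC124; concentration-effect curves quality-classified.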

[2] = S16 Schwann cell PMP22 intronic element beta-lactamase assay (AID 624044; calls by dose curve; further: nearly all actives have a fitted effect of over 15% in size; further: potency means the concentration at half of the fitted maximal effect)
Summary of the method: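 Rat S16 Schwann cells with beta-Lac driven by a PMP22 intronic element, compound-treated 24 h at 37 °C. LiveBLAzer FRET B/G read: 460 nm normalized to potassium clavulanate vs DMSO; 535 nm FRET as viability; concentration-effect curves classified.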

[3] = target: Glutaminase kidney isoform, mitochondrial (Homo sapiens) (UniProt O94925); assay: qHTS for Inhibitors of Glutaminase (GLS): LOPAC Validation (AID 624146); further: nearly all actives have a fitted effect of over 60% in size; further: potency means the concentration at half of the fitted maximal effect
Chain of Glutaminase kidney isoform, mitochondrial (Homo sapiens) (O94925 whole entry, looked up, canonical isoform): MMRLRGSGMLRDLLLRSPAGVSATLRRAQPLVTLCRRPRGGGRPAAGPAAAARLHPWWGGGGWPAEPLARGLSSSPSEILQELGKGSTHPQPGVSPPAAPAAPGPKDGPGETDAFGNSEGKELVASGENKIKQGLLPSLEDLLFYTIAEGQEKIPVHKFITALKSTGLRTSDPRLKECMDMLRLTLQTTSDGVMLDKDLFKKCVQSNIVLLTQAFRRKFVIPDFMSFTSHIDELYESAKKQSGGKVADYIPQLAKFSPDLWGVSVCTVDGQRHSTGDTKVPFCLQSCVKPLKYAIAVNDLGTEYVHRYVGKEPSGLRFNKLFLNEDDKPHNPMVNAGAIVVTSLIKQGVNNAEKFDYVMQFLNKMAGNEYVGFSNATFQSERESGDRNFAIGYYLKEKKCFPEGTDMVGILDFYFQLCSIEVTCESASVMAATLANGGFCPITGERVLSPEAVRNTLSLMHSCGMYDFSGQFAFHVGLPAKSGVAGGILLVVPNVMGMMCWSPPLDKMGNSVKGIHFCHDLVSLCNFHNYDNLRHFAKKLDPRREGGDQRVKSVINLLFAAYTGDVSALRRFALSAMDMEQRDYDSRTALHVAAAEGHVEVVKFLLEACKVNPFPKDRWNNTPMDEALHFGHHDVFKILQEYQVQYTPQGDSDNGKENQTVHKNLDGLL
Summary of the method: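 Assay buffer: 45 mM KH2PO4 pH 8.2, 0.02% Tween-20. hKGA acts on L-glutamine (1 mM solution added); product glutamate is reported by an oxidase/peroxidase Amplex Red coupling, with fluorescence taken at baseline and 30 min.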

[4] = qHTS of Trypanosoma Brucei Inhibitors: LOPAC Validation (AID 624147); further: 0% is about no effect
Summary of the method: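 Quantitative HTS: titrated library compounds versus trypanosomal pyruvate kinase in TEA buffer (pH 7.2) containing KCl, MgCl2, BSA and Tween-20. Reactions were initiated with ADP, 130 uM final. Kinase-Glo Plus luminescence was read after 45 min at RT.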

[5] = target: Glucagon-like peptide 1 receptor (Homo sapiens) (UniProt P43220); assay: qHTS of GLP-1 Receptor Agonists: LOPAC Validation (AID 624148);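 further: luminescence from a luciferase reporter switched on by cAMP; 0% is about no effect; higher luminescence signal means agonism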
Chain of Glucagon-like peptide 1 receptor (Homo sapiens) (P43220 whole entry, looked up): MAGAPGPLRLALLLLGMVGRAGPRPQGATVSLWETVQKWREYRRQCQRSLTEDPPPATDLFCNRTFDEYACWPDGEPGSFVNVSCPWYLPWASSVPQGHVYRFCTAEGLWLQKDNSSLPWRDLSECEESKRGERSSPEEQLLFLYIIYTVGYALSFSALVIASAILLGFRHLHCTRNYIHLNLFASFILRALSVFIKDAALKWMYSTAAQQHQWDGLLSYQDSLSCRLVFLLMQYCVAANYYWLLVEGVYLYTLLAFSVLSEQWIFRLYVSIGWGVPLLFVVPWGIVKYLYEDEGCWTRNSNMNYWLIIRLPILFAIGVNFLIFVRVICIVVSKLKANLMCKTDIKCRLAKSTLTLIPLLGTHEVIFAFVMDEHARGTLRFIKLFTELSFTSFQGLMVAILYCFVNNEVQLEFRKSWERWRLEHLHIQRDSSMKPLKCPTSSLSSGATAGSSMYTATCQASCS
Summary of the method: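 Agonism scored as increased luciferase luminescence driven by cAMP in HEK293 clones carrying GLP-1R. Cells settled 12 hours, received compound for 4-6 hr at 37 deg C, 5% CO2, and were read after 12 min detection reagent at RT.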

[6] = qHTS of Nrf2 Activators: LOPAC Validation (AID 624149); further: 0% is about no effect
Summary of the method: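 ARE reporter activation measured in AREc32 firefly luciferase cells after 24 hr compound exposure; Steady-Glo luminescence.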

[7] = HTS Assay for Allosteric Antagonists of the Human D2 Dopamine Receptor: Hit Validation in HTRF (AID 624455);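 further: stable D1 dopamine receptor cell line scored for blocking the D1 response; on the % scale 0 is the no-effect control and ±100 the full control effect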
Summary of the method: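 Signal from an HTRF read-out in D1-expressing stable cells gave hit activity as inhibition of the D1 response.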

[8] = qHTS assay for small molecule agonists of the antioxidant response element (ARE) signaling pathway (AID 651741; active means well fitted activation curve with a large enough effect in the signal ratio; the % refers to the signal ratio; further: potency means the concentration at half of the fitted maximal effect)
Summary of the method: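 Seeding 2,000 ARE-bla HepG2 cells per well preceded a 5 h incubation at 37 C/5% CO2 and a 16 h compound exposure at 37 C. Beta-lactamase reporter activity was then quantified by fluorescence after 2 h with LiveBLAzer B/G FRET substrate.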

[9] = qHTS assay for small molecule activators of the nuclear factor-kappa B (NF-kB) signaling pathway (AID 651749; active means well fitted activation curve with a large enough effect in the signal ratio; the % refers to the signal ratio; further: % of control where 0% means no effect); details: NF-kB-bla ME-180 cells, beta-lactamase FRET ratio, 16 h; stronger effect = higher value
Summary of the method: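 Stably transfected ME-180 line; NF-kB response element upstream of beta-lactamase. Treatment: compound or DMSO, 16 hr. Detection: fluorescent FRET substrate.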

[10] = qHTS assay for small molecule disruptors of the mitochondrial membrane potential - 1 hr assay (AID 651754; calls by dose curve; further: nearly all actives have a fitted effect of over 35% in size; further: potency means the concentration at half of the fitted maximal effect)
Summary of the method: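 Steps: seed HepG2 cells and let attach overnight; pin-transfer compound or vehicle; incubate 1 hr at 37C; add Mito-MPS dye for 30 min; read two-channel fluorescence for monomer and aggregate forms.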

[11] = qHTS assay for small molecule disruptors of the mitochondrial membrane potential - 5 hr assay (AID 651755; calls by dose curve; further: nearly all actives have a fitted effect of over 40% in size; further: potency means the concentration at half of the fitted maximal effect)
Summary of the method: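 HepG2, 2,000 cells/well, overnight attach; cpd or DMSO 5 hr, 37C/5% CO2; Mito-MPS 30 min 37C; fluor 490/535 + 540/590 nm.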

[12] = target: Tumor necrosis factor (Homo sapiens) (UniProt P01375); assay: qHTS assay to identify small molecules that stimulate Tumor Necrosis Factor-alpha (TNF-alpha) secretion (AID 651757; active means well fitted curve in the direction sought with a large enough effect in the signal ratio; the % refers to the signal ratio; further: 0% is about no effect)
Chain of Tumor necrosis factor (Homo sapiens) (P01375 whole entry, looked up): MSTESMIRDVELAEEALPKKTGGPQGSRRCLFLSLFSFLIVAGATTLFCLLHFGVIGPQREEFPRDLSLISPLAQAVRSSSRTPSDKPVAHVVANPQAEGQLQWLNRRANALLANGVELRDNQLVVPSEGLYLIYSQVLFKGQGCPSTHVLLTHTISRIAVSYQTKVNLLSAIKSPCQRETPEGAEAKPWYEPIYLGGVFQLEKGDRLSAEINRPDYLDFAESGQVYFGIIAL
Summary of the method: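 Secreted TNF-alpha from compound-treated THP-1 cells (17 hrs, 37 C) was quantified with a homogeneous time-resolved fluorescence antibody assay.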

[13] = Cytotoxicity counterscreen for NFkB agonists and antagonists (AID 624476);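 further: potency means the concentration at half of the fitted maximal effect; cells exposed to compound for 48 hours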
[14] = qHTS Assay for Identification of Small Molecule Agonists for NFkB Signaling Pathway. (AID 624478);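 further: compounds tested together with TNF alpha at its EC50 of 10 pM; 0% is about no effect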
Summary of the method: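 Cells carrying an NFkB response element-driven beta-lactamase gene are co-treated with compound and 10 pM TNF alpha for 5 h, and reporter activity is then read as 460 and 530 nm fluorescence.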

[15] = Cell Proliferation Assay against the TMD8 Cell Line (AID 651645); details: TMD8 DLBCL cell line proliferation/viability; at 46.1 µM (top of the series) unless noted;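 further: cells exposed to compound for 48 h before reading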
Summary of the method: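 Luminescent ATP read-out (CellTiter-Glo, 15 min RT) after 48 h compound exposure of log-growing TMD8 cells at 37C; percent activity scaled between DMSO as 100% and 9.2 uM bortezomib final as 0%.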

[16] = Cell Proliferation Assay against the HBL1 Cell Line (AID 651646); details: HBL1 DLBCL cells; at 46.1 µM (top of the series) unless noted;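 further: cells exposed to compound for 48 h before reading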
Summary of the method: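 Luminescent ATP read-out (CellTiter-Glo) after 48 h compound exposure of HBL1 cells at 37 °C; percent activity was scaled between DMSO as 100% and 9.2 uM bortezomib (final) as 0%.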

[17] = qHTS Assay for Identification of Small Molecule Antagonists for NFkB Signaling Pathway. (AID 624479; calls by dose curve;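 further: pathway stimulated with TNF alpha; potency means the concentration at half of the fitted maximal effect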)
[18] = target: Tumor susceptibility gene 101 protein (Homo sapiens) (UniProt Q99816); assay: qHTS Assay for Iinhibitors of HIV-1 Budding by Blocking the Interaction of PTAP/TSG101: Hit Validation (AID 651600); details: PTAP peptide/TSG101 UEV interaction, biochemical assay; further: potency means the concentration at half of the fitted maximal effect; nearly all actives have a fitted effect of over 70% in size
Chain of Tumor susceptibility gene 101 protein (Homo sapiens) (Q99816 whole entry, looked up, the tested form may be a part): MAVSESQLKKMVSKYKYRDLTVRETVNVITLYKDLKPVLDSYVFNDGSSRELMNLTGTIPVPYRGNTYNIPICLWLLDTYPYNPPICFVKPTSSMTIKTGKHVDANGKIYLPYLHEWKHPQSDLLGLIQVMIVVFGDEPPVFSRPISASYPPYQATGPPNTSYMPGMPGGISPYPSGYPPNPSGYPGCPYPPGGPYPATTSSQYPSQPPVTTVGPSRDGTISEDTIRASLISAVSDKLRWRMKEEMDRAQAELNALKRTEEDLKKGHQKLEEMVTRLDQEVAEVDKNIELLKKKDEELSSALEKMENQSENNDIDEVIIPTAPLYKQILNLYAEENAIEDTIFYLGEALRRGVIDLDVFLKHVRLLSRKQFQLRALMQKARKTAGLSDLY
Summary of the method: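 Tsg101 binding domain 10 uM + FITC-PTAP peptide 50 nM (final), 10 mM HEPES pH 7.5/0.15 M NaCl/0.01% Tween 20/3 mM EDTA/0.1 mM TCEP; 20 min RT; FP read, FITC filters.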

[19] = Cell Proliferation Assay against the TMD8 Cell Line (Caspase readout at 16 hrs) (AID 651712); further: potency means the concentration at half of the fitted maximal effect
Summary of the method: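 Apoptotic response of TMD8 cells was judged from caspase 3/7 activation following a 16 hour compound incubation at 37 °C. Luminescent signal was converted to percent activity, with DMSO set as 0% and 9.2 uM final bortezomib as 100%.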

[20] = Cell Proliferation Assay against the TMD8 Cell Line (Caspase readout at 8 hrs) (AID 651713); further: potency means the concentration at half of the fitted maximal effect
Summary of the method: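 Percent activity derived from Caspase-Glo signal, DMSO set to 0% and bortezomib (9.2 uM final) to 100%. TMD8 cells were exposed to compound for 8 h in RPMI with 5% FBS.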

Nc1nnc(-c2cccc(Cl)c2Cl)c(N)n1
inactive: Potency [1] | Potency [2] | Potency [3] | Potency [4] | Potency [5] | outcome [6] | Potency [7]

O=C(c1ccc(OCCN2CCCCC2)cc1)c1c(-c2ccc(O)cc2)sc2cc(O)ccc12
inactive: Potency [4] | Potency [5] | outcome [6] | Potency [7]
active: Potency [1] 5.1 µM | Potency [3] 2.82 µM

O=c1c(-c2ccc(O)cc2)coc2cc(O)cc(O)c12
inactive: Potency [1] | Potency [3] | Potency [4] | Potency [5] | outcome [6] | Potency [7] | activation [9] 3.3% and 4.88%
active: Potency [2] 25.1 µM | Potency [8] 9.69 µM and 13.3 µM | Potency [10] 5.96 µM | Potency [11] 7.5 µM

CCOC(=O)c1ncn2c1CN(C)C(=O)c1cc(F)ccc1-2
inactive: Potency [1] | Potency [3] | Potency [4] | Potency [5] | outcome [6] | Potency [7]

CNCCCC12CCC(c3ccccc31)c1ccccc12
inactive: Potency [3] | Potency [4] | Potency [5] | outcome [6] | Potency [7]
active: Potency [1] 32.2 µM

CN1CCN2c3ccccc3Cc3ccccc3C2C1 (centres undefined)
inactive: Potency [1] | Potency [2] | Potency [3] | Potency [5] | outcome [6] | Potency [7]

O=C1c2c(O)ccc(O)c2C(=O)c2c(NCCNCCO)ccc(NCCNCCO)c21
inactive: Potency [4] | Potency [5] | outcome [6]
active: Potency [1] 0.346 µM | Potency [3] 3.55 µM

O=C1N(c2ccccc2)c2ccccc2C1(Cc1ccncc1)Cc1ccncc1
inactive: Potency [1] | Potency [2] | Potency [3] | Potency [5] | outcome [6] | Potency [7]

NCCS(=O)(=O)O
inactive: Potency [1] | Potency [2] | Potency [3] | Potency [4] | Potency [5] | outcome [6] | Potency [7] | Potency [10] | Potency [11] | outcome [12]

Clc1ccc2nsnc2c1NC1=NCCN1
inactive: Potency [1] | Potency [3] | Potency [4] | Potency [5] | outcome [6] | Potency [7]

NCCCCCC(=O)O
inactive: Potency [1] | Potency [3] | Potency [4] | Potency [5] | outcome [6] | Potency [7]

COc1ccccc1OCC(O)CN1CCN(CC(=O)Nc2c(C)cccc2C)CC1 (centres undefined)
inactive: Potency [1] | Potency [2] | Potency [3] | Potency [4] | Potency [5] | outcome [6] | Potency [7]

NC(=O)NO
active: Potency [3] 8.91 µM
inactive: Potency [1] | Potency [4] | Potency [5] | outcome [6] | Potency [7]

CS(=O)(=O)CCNCc1ccc(-c2ccc3ncnc(Nc4ccc(OCc5cccc(F)c5)c(Cl)c4)c3c2)o1
0.834%: viability (% of control) [15]
inactive: Potency [1] | Potency [2] | outcome [14]
active: Potency [13] 23.5 µM
3.03%: viability, percent of control [16]

CC[C@@]1(O)C(=O)OCc2c1cc1n(c2=O)Cc2cc3c(CN(C)C)c(O)ccc3nc2-1
4.59%: viability (% of control) [15]
inactive: outcome [14]
active: Potency [1] 0.51 µM | Potency [2] 15.8 µM | Potency [13] 0.0235 µM | Potency [17] 5.95 µM | Potency [18] 6.51 µM | Potency [19] 0.0074 µM | Potency [20] 1.48 µM
33.6%: viability, percent of control [16]
